# Experimental data: the supplement of paper PMC11732987, “Enantioselective OTUD7B fragment discovery through chemoproteomics screening and high-throughput optimisation” (Communications Chemistry, 2025)
# Values without a mark were called inactive.
# Legend:
# Assay in all cases: log2 ratio of Biotin-Ahx-Ub-VS probe labelling (fragment/DMSO); higher = less target engagement (more negative = stronger competition), active = hit call of the paper (q ≤ 0.05, log2 ratio ≤ -1)
# Conditions in all cases: compound concentration: 200 uM; treatment time: 3 h
# USP19 = target: T1, USP19 (UniProt O94966)
# T1 sequence (whole entry): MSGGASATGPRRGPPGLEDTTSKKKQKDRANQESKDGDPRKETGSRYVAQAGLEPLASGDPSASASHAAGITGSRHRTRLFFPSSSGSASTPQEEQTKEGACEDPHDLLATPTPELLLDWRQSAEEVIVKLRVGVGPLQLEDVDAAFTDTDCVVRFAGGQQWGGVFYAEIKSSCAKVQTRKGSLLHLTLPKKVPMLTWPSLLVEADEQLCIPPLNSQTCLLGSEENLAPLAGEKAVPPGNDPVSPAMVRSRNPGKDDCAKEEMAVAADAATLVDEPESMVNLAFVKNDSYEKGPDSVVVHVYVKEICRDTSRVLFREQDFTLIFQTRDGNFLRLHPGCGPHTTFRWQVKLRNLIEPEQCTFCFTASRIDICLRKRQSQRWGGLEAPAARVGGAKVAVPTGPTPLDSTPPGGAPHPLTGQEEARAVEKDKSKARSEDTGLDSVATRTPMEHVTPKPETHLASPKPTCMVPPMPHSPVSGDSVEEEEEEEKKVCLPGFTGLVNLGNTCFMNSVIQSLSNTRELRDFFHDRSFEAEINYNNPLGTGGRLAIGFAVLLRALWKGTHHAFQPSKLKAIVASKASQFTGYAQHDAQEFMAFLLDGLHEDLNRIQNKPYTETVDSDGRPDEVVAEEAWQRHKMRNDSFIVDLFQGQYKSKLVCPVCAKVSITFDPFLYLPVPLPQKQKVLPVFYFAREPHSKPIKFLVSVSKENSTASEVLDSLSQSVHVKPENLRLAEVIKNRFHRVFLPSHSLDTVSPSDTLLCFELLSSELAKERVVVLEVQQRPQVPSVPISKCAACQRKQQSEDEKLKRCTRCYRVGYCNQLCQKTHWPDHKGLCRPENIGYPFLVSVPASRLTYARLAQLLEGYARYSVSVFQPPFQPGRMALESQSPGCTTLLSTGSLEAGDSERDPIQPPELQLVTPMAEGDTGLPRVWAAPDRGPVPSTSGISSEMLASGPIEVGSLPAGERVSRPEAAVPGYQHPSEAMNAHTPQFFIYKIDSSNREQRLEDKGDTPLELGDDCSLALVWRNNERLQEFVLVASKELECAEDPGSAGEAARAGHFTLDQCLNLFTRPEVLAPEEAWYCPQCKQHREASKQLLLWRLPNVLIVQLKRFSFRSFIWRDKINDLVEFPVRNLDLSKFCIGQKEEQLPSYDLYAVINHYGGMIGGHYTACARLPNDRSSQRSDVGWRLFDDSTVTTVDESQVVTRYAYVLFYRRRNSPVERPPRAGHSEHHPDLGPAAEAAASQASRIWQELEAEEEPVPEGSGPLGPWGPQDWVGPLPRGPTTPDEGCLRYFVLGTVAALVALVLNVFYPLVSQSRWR
# In short: (§1)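 HEK293T lysate (495 µg per sample, in Tris/CHAPS/IGEPAL buffer with protease inhibitors) was exposed in triplicate for 3 h to fragment at 200 µM or to vehicle, then to Biotin-Ahx-Ub-VS at 0.5 µM final for 1 h. Labelled DUBs were enriched on NeutrAvidin, digested with LysC and trypsin, and analysed by diaPASEF LC-MS/MS. Spectronaut label-free quantities were normalised to the global median, and values are average log2 ratios of fragment over vehicle from an unpaired t-test. Only proteins with ≥2 unique peptides were used.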
# USP22 = target: T2, USP22 (UniProt Q9UPT9)
# T2 sequence (whole entry): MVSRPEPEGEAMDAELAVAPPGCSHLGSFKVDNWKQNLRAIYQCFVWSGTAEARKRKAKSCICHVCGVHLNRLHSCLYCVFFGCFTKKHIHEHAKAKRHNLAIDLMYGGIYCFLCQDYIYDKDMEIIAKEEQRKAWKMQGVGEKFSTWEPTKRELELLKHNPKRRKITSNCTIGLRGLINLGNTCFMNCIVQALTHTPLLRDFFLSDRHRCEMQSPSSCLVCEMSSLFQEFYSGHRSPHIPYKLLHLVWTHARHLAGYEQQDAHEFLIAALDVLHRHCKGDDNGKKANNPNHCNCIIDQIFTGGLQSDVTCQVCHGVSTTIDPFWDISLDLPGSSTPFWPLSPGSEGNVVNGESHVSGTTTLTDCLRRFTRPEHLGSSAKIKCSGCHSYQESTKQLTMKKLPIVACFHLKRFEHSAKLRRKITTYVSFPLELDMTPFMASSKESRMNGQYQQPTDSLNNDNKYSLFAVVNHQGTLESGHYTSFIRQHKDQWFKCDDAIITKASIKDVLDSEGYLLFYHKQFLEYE
# In short: as §1
# USP24 = USP24 (UniProt Q9UPU5)
# Chain of USP24 (Q9UPU5 whole entry): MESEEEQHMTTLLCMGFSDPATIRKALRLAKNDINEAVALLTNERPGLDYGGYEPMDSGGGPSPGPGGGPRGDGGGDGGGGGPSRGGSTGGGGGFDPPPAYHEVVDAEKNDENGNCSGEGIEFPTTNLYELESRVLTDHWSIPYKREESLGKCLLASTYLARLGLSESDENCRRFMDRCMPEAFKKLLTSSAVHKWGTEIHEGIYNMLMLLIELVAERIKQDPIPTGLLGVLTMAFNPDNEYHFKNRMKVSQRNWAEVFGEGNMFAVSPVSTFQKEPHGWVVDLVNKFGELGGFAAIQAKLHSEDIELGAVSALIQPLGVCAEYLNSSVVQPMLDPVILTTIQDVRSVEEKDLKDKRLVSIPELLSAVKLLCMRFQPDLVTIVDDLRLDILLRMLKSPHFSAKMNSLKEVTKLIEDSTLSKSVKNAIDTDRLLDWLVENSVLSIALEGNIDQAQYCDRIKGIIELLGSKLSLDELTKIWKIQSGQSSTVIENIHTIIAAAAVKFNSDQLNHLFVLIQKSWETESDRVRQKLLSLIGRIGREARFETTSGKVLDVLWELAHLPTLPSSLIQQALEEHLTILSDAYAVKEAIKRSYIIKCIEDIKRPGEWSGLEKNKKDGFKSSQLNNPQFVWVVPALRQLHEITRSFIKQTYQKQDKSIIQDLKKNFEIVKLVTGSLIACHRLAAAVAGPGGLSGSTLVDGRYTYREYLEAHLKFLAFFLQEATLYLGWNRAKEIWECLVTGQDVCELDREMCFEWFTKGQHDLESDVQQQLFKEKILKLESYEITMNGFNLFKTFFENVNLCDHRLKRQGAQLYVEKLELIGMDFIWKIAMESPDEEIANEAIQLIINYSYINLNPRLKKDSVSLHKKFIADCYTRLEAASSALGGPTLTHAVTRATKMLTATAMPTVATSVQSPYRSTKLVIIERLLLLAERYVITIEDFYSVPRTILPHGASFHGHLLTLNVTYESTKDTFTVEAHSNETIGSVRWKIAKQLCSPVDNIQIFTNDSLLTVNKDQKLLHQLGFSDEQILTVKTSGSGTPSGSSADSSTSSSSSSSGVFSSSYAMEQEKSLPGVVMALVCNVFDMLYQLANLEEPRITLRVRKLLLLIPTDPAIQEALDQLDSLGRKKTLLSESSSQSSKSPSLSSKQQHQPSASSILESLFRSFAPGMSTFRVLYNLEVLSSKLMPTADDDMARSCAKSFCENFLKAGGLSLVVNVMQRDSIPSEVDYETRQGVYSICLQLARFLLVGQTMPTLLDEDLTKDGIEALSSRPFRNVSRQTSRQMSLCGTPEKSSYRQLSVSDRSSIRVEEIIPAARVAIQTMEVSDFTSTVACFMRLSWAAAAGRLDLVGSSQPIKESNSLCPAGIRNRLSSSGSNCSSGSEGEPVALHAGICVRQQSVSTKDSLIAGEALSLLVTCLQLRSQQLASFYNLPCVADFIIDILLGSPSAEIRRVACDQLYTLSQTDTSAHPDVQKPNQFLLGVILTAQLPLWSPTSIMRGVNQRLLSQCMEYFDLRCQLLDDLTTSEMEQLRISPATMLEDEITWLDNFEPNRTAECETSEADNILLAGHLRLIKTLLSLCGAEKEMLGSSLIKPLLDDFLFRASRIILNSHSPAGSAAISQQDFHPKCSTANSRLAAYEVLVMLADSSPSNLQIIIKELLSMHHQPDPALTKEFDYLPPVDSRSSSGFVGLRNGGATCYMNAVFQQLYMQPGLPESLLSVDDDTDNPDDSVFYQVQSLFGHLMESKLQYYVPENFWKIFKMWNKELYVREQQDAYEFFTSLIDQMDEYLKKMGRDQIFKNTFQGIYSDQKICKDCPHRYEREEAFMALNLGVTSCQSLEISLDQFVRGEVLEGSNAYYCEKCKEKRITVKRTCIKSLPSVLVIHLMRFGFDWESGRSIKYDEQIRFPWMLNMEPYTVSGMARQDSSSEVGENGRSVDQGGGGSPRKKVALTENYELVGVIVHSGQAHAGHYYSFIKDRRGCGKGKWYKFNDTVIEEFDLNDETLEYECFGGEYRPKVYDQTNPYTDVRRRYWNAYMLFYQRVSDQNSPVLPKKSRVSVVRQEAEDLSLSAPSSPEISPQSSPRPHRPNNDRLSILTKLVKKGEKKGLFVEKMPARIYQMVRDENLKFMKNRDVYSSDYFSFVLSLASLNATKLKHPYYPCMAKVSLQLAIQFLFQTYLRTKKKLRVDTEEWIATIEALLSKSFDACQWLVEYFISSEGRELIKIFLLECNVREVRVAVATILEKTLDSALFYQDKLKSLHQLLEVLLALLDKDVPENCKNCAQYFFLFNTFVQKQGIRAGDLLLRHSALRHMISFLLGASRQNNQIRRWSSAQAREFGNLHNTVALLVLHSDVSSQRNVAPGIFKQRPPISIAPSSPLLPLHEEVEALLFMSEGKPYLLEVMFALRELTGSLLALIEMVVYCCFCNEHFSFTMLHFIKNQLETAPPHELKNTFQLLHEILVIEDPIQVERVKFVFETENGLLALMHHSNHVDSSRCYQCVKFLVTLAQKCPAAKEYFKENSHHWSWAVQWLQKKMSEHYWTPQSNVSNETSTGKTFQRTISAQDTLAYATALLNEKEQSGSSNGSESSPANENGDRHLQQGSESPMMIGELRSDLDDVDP
# In short: as §1
# USP25 = target: T3, USP25 (UniProt Q9UHP3)
# T3 sequence (whole entry): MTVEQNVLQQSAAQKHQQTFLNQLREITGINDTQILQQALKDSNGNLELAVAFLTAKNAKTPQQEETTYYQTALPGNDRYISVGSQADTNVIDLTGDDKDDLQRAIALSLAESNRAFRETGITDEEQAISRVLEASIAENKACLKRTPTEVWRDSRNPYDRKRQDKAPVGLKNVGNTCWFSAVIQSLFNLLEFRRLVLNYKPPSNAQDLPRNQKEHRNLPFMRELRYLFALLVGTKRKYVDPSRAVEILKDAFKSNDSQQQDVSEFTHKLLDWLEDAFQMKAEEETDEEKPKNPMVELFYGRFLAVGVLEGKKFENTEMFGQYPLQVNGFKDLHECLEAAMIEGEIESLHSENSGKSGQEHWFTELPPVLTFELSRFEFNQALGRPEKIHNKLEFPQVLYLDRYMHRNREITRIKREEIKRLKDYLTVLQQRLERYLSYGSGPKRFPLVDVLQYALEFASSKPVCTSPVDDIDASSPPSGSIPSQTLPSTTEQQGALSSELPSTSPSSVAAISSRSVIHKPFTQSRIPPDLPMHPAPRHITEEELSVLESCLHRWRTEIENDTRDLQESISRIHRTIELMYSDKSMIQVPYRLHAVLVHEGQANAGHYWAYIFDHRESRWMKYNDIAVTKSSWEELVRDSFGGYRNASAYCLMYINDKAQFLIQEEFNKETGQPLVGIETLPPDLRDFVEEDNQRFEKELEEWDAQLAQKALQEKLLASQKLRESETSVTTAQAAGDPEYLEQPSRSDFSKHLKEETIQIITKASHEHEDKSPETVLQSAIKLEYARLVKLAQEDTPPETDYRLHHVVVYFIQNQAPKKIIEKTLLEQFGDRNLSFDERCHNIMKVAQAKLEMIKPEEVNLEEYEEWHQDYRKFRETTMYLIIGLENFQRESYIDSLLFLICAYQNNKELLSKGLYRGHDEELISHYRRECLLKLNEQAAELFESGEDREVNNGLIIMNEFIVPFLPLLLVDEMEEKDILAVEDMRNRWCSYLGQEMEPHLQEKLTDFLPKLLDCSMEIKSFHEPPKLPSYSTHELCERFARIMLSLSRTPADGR
# In short: as §1
# USP28 = target: T4, USP28 (UniProt Q96RU2)
# T4 sequence (whole entry): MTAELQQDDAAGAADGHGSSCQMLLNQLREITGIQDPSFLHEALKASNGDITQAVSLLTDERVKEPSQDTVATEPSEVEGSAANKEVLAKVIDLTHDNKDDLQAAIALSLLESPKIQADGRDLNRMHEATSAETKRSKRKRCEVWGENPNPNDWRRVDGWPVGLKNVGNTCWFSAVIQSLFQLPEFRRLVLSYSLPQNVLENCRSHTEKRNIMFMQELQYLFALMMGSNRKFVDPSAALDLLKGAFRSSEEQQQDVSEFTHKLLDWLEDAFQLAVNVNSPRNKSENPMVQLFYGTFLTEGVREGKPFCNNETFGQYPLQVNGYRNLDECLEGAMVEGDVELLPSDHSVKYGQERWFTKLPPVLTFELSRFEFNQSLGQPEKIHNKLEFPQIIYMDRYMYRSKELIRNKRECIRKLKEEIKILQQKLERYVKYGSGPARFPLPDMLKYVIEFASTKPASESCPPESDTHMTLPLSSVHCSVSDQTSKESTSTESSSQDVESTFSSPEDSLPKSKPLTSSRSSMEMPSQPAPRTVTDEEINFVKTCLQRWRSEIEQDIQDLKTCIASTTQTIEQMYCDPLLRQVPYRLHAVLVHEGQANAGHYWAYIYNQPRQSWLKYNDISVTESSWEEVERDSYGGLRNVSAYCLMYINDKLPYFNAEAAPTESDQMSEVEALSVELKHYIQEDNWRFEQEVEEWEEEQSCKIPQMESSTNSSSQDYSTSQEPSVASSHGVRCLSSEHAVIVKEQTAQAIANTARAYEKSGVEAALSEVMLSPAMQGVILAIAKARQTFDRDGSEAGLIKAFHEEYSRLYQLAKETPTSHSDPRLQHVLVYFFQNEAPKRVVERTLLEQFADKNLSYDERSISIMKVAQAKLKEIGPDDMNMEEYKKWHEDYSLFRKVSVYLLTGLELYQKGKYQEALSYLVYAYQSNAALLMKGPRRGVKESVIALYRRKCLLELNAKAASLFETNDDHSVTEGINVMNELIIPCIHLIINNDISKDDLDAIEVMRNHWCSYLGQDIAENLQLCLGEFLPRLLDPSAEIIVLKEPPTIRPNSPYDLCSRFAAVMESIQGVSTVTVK
# In short: as §1
smiles,measurement,setting,value
Cc1cccc(NC(=O)CCl)c1C,log2 ratio of Biotin-Ahx-Ub-VS probe labelling,USP19,-0.393
same,log2 ratio of Biotin-Ahx-Ub-VS probe labelling,USP22,-0.267
same,log2 ratio of Biotin-Ahx-Ub-VS probe labelling,USP24,-0.573
same,log2 ratio of Biotin-Ahx-Ub-VS probe labelling,USP25,-1.06 (active)
same,log2 ratio of Biotin-Ahx-Ub-VS probe labelling,USP28,-1.32 (active)
